As a reminder, the AC50 is the concentration giving half of the maximal activity seen.

Our source for the outcome and AC50 values is PubChem BioAssay (EPA / NIEHS).

Experiment [1] addresses Paired box protein Pax-6 (Homo sapiens) (UniProt P26367). The experiment is described as follows: ATG_Pax6_CIS: Attagene CIS-FACTORIAL HepG2 Assay for human Paired Box 6 (PAX6) (AID 2282956). The note with it: HepG2 CIS-FACTORIAL PAX6 reporter transcription, RNA readout; actives raise or lower the signal. The method in brief:
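Read-out is reporter transcript level, measured by RT-PCR with fluorescent primer extension and capillary electrophoresis after 24 h dosing of transfected HepG2 cells. Activity in either direction fitted relative to DMSO control.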

Experiment [2] is described as follows: ATG_PXRE_CIS: Attagene CIS-FACTORIAL HepG2 Assay for human Pregnane X Receptor Element (PXRE) (AID 2282957). The note with it: HepG2 Attagene CIS-FACTORIAL PXRE reporter, mRNA; actives raise or lower the signal. In a few lines: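 Endogenous transcription factor activity in HepG2 was gauged through induction of reporter mRNA driven by a cis-regulating promoter element, sampled 24 h post-treatment. Activity was fitted in both directions against DMSO negative control.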

Experiment [3] is described as follows: ATG_RORE_CIS: Attagene CIS-FACTORIAL HepG2 Assay for human RAR-related Orphan Receptor Element (RORE) (AID 2282959). The note with it: HepG2 Attagene cis-factorial RORE reporter, mRNA; actives raise or lower the signal. In a few lines:
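Readout: fluorescent reporter mRNA by RT-PCR plus capillary electrophoresis, 24 h after dosing transfected HepG2 cells. Endogenous transcription factor activity on a cis promoter element is measured. Gain or loss of signal fitted against DMSO.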

The target in experiment [4] is Transcription factor Sp1 (Homo sapiens) (UniProt P08047). The experiment is described as follows: ATG_Sp1_CIS: Attagene CIS-FACTORIAL HepG2 Assay for human Specificity Protein 1 (Sp1) (AID 2282961). The note with it: HepG2 Sp1 cis-reporter transcription, actives raise or lower the signal. The method in brief: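 Read-out: fluorescence of 6-FAM-labeled, HpaI-digested RT-PCR products separated by capillary electrophoresis. HepG2 cells carried transfected cis-element reporter units and were exposed to chemicals for 24 h; gain or loss of signal fitted relative to DMSO.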

The nature of experiment [5]: ATG_SREBP_CIS: Attagene CIS-FACTORIAL HepG2 Assay for human Sterol Regulatory Element Binding (SREBP) (AID 2282962). The note with it: HepG2 Attagene cis-factorial SREBP reporter, mRNA; actives raise or lower the signal. The method in brief: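 Endogenous SREBP activity read as cis-element-driven reporter transcript in transiently transfected HepG2, 24 h post-dosing; quantified via RT-PCR plus capillary electrophoresis of fluorescent fragments. Gain or loss of signal fitted relative to DMSO baseline.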

Experiment [6] has as its target Signal transducer and activator of transcription 3 (Homo sapiens) (UniProt P40763). Put plainly: ATG_STAT3_CIS: Attagene CIS-FACTORIAL HepG2 Assay for human Signal Transducer and Activator of Transcription 3 (STAT3) (AID 2282963). The settings on record: HepG2, Attagene cis-factorial STAT3 reporter transcription; actives raise or lower the signal. The method in brief:
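Cis-factorial format: endogenous transcription factors in HepG2 drive transfected reporter units. After 24 h treatment, reporter RNA was reverse-transcribed, amplified, FAM-labelled and HpaI-digested before CE analysis; activity scored in both directions against DMSO.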

The nature of experiment [7]: ATG_TA_CIS: Attagene CIS-FACTORIAL HepG2 Assay for human TA Basal Promoter (AID 2282964). The note with it: HepG2 Attagene CIS-factorial TA basal promoter reporter; actives raise or lower the signal. The method in brief:
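Multiplexed mRNA reporter assay, HepG2, 24 h. Reporter cDNA amplified, 6-FAM primer-extended, HpaI-cut, CE-sized; DMSO = negative control and baseline.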

Experiment [8] in a line: ATG_TCF_b_cat_CIS: Attagene CIS-FACTORIAL HepG2 Assay for human T-Cell-Factor with beta-catenin (TCF/b-cat) (AID 2282965). The settings on record: HepG2 TCF/beta-catenin cis-reporter transcription, actives raise or lower the signal. In a few lines:
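Endogenous transcription factor activity is captured through cis-promoter reporter constructs transiently introduced into human HepG2 liver cells. Induced reporter mRNA is measured after 24 h and fitted bidirectionally relative to DMSO.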

Experiment [9] in a line: ATG_TAL_CIS: Attagene CIS-FACTORIAL HepG2 Assay for human TAL Basal Promoter (AID 2282966).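 Also: background control endpoint measuring basal TAL promoter reporter mRNA not a specific factor.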 The note with it: HepG2 Attagene cis-factorial TAL promoter reporter; actives raise or lower the signal. The method in brief: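 Endogenous transcription-factor activity is sensed in HepG2 cells through transfected cis-promoter reporter constructs. After 24 h dosing, reporter transcripts are quantified by RT-PCR and capillary electrophoresis. Gain or loss of signal is fitted relative to DMSO.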

Experiment [10] is described as follows: ATG_TGFb_CIS: Attagene CIS-FACTORIAL HepG2 Assay for human Transforming Growth Factor (TGF) (AID 2282967). The settings on record: HepG2 Attagene CIS TGFb reporter, mRNA transcription; actives raise or lower the signal. In a few lines:
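Transcript-level reporter readout: HepG2 transfectants, 24 h exposure, RNA to cDNA, reporter-specific PCR, fluorescent primer extension, capillary sizing against ROX standards. Gain- or loss-of-signal relative to DMSO.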

Experiment [11] can be described thus: ATG_VDRE_CIS: Attagene CIS-FACTORIAL HepG2 Assay for human Vitamin D Receptor Element (VDRE) (AID 2282968). The note with it: HepG2 VDRE cis-reporter transcription, actives raise or lower the signal. The method in brief:
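Measures endogenous factor activity through cis-element-driven reporter transcripts in transiently transfected HepG2. Cells are treated 24 h; reporter mRNA is quantified by RT-PCR and capillary electrophoresis; fitting is bidirectional.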

In experiment [12] the target is Estrogen receptor (Homo sapiens) (UniProt P03372). The experiment is described as follows: ATG_ERa_TRANS: Attagene TRANS-FACTORIAL HepG2 Assay for human Estrogen Receptor alpha (ERa) (AID 2282970; active = hit-call score of the fitted dose curve at least 0.9, where 1 is the maximum). The settings on record: HepG2 Attagene TRANS ERa GAL4 reporter, mRNA. In a few lines: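 Transfected HepG2 cells carrying GAL4-UAS-driven reporter units were dosed for 24 hours. Total RNA was reverse-transcribed, reporter sequences PCR-amplified, FAM-labelled, HpaI-digested and resolved by capillary electrophoresis. Increases over DMSO control defined activity.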

The target of experiment [13] is Steroid hormone receptor ERR1 (Homo sapiens) (UniProt P11474). The experiment is described as follows: ATG_ERRa_TRANS: Attagene TRANS-FACTORIAL HepG2 Assay for human Estrogen-Related Receptor alpha (ERRa) (AID 2282971; active = hit-call score of the fitted dose curve at least 0.9, where 1 is the maximum). The note with it: HepG2 Attagene TRANS reporter, ERRa transactivation. In a few lines: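 HepG2 cells were transiently transfected with multiple GAL4-UAS reporter units, then dosed with compound for 24 h. Total RNA was reverse-transcribed, reporter cDNA PCR-amplified and fluorescently labelled, and fragments resolved by capillary electrophoresis; induction was compared with DMSO.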

The target of experiment [14] is X-box-binding protein 1 (Homo sapiens) (UniProt P17861). The experiment is described as follows: ATG_Xbp1_CIS: Attagene CIS-FACTORIAL HepG2 Assay for human X-box Binding Protein 1 (XBP1) (AID 2282972). The note with it: HepG2 XBP1 cis-element reporter, Attagene multiplex; actives raise or lower the signal. In a few lines: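 Reporter transcripts were quantified by RT-PCR with fluorescent primer extension and capillary electrophoresis after 24 h chemical exposure. Cells: transiently transfected HepG2 carrying cis-regulated reporter constructs; data fitted bidirectionally relative to DMSO.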

The nature of experiment [15]: ATG_M_19_TRANS: Attagene TRANS-FACTORIAL HepG2 Assay for M19 Transcription Factor (Internal Marker) (AID 2282974; active = hit-call score of the fitted dose curve at least 0.9, where 1 is the maximum). The settings on record: HepG2 Attagene TRANS-FACTORIAL M19 internal marker reporter. The method in brief:
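24 h chemical exposure of transiently transfected HepG2 (MRTU library). RNA → oligo(dT) RT → PCR → 6-FAM labelling → HpaI cut → CE fluorescence. Positive-direction fit vs DMSO baseline; background internal-marker readout.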

Experiment [16] deals with Estrogen-related receptor gamma (Homo sapiens) (UniProt P62508). Put plainly: ATG_ERRg_TRANS: Attagene TRANS-FACTORIAL HepG2 Assay for human Estrogen-Related Receptor gamma (ERRg) (AID 2282977; active = hit-call score of the fitted dose curve at least 0.9, where 1 is the maximum;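 also: hits increase reporter signal over DMSO so potencies reflect activators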). The settings on record: HepG2 Attagene TRANS reporter, ERRg transactivation. In a few lines: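 Exogenous NR-Gal4 chimera activity was assessed in HepG2 cells bearing transfected GAL4-UAS reporters. After 24 h dosing, total RNA underwent RT-PCR, fluorescent primer extension and HpaI digestion before capillary electrophoresis, with gain of signal scored against DMSO.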

Experiment [17] in a line: ATG_Sox_CIS: Attagene CIS-FACTORIAL HepG2 Assay for human SRY-box transcription factor (SOX) (AID 2282960). The settings on record: HepG2 Attagene cis-factorial SOX reporter, mRNA; actives raise or lower the signal. The method in brief:
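Read-out: fluorescent RT-PCR products of SOX1-linked reporter transcripts resolved by capillary electrophoresis, fitted bidirectionally against DMSO. Transiently transfected HepG2 cells, 24 h after chemical exposure, endogenous transcription factor activity.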

The target of experiment [18] is Nuclear receptor subfamily 1 group I member 3 (Homo sapiens) (UniProt Q14994). The experiment is described as follows: ATG_CAR_TRANS: Attagene TRANS-FACTORIAL HepG2 Assay for human Constitutive Androstane Receptor (CAR) (AID 2282969; active = hit-call score of the fitted dose curve at least 0.9, where 1 is the maximum;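 also: activators raise reporter mRNA above DMSO so AC50 marks induction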). The settings on record: HepG2 Attagene TRANS-FACTORIAL CAR reporter. The method in brief:
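Signal is reporter mRNA induction relative to DMSO, measured 24 h after dosing by RT-PCR with fluorescent primer extension and capillary electrophoresis. Human HepG2 liver cells carried transiently transfected chimeric NR-Gal4/GAL4-UAS reporter constructs.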

Experiment [19] is described as follows: ATG_GAL4_TRANS: Attagene TRANS-FACTORIAL HepG2 Assay for GAL4 (Internal Marker) (AID 2282976; active = hit-call score of the fitted dose curve at least 0.9, where 1 is the maximum). The note with it: HepG2 Attagene TRANS GAL4 internal marker reporter. The method in brief:
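Fluorescence from capillary electrophoresis of labelled RT-PCR products quantifies reporter mRNA induction after 24 h dosing of HepG2 cells carrying transfected GAL4-UAS reporter transcription units. Vehicle DMSO serves as baseline.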

Records with an inconclusive call do not appear. Active and inactive are the calls of the source. The calls were made as follows, unless noted: active = hit-call score of the fitted dose curve at least 0.9, where 1 is the maximum; inactive = score below 0.9.

Sequence of Steroid hormone receptor ERR1 (Homo sapiens) (P11474 whole entry, looked up, the tested form may be a part): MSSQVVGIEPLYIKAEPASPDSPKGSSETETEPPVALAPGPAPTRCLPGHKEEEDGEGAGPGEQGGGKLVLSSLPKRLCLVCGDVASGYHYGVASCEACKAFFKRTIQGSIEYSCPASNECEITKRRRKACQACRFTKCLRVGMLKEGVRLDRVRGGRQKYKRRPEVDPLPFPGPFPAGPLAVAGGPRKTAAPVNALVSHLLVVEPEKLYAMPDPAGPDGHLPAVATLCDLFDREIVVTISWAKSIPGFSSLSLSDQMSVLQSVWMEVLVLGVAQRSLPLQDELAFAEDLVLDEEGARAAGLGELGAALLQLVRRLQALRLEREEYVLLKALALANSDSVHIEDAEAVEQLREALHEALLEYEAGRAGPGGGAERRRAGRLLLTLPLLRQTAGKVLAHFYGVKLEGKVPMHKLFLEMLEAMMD
Sequence of Transcription factor Sp1 (Homo sapiens) (P08047 whole entry, looked up): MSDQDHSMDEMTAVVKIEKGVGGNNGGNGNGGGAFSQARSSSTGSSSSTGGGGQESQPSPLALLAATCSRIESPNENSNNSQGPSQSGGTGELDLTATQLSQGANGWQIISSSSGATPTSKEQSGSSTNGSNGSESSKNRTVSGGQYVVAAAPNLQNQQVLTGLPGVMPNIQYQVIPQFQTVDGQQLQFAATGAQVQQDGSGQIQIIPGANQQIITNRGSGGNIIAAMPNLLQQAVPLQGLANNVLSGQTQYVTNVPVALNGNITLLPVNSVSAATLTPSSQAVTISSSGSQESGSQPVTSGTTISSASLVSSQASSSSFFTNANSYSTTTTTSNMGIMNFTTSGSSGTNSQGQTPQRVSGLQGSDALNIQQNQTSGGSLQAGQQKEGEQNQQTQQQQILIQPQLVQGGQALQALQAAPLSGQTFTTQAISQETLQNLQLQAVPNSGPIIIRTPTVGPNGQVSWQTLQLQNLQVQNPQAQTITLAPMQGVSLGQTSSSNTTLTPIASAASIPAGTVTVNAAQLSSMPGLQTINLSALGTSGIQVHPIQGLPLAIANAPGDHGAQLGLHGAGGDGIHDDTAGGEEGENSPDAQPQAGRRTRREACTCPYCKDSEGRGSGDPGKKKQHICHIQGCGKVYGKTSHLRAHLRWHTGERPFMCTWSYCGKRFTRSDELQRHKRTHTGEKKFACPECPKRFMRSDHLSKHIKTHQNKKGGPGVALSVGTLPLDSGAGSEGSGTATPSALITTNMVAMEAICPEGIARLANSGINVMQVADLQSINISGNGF
Sequence of Paired box protein Pax-6 (Homo sapiens) (P26367 whole entry, looked up): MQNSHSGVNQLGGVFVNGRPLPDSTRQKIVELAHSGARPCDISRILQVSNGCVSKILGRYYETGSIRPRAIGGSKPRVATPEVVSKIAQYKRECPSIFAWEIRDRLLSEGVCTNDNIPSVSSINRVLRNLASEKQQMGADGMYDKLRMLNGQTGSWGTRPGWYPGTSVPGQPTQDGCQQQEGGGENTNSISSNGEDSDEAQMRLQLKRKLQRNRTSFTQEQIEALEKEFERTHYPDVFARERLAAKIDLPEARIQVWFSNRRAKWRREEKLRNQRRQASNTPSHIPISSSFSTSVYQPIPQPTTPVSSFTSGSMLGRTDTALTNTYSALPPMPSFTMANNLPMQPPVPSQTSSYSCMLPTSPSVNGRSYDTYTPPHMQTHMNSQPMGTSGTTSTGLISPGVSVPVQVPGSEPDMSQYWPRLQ
Sequence of Signal transducer and activator of transcription 3 (Homo sapiens) (P40763 whole entry, looked up): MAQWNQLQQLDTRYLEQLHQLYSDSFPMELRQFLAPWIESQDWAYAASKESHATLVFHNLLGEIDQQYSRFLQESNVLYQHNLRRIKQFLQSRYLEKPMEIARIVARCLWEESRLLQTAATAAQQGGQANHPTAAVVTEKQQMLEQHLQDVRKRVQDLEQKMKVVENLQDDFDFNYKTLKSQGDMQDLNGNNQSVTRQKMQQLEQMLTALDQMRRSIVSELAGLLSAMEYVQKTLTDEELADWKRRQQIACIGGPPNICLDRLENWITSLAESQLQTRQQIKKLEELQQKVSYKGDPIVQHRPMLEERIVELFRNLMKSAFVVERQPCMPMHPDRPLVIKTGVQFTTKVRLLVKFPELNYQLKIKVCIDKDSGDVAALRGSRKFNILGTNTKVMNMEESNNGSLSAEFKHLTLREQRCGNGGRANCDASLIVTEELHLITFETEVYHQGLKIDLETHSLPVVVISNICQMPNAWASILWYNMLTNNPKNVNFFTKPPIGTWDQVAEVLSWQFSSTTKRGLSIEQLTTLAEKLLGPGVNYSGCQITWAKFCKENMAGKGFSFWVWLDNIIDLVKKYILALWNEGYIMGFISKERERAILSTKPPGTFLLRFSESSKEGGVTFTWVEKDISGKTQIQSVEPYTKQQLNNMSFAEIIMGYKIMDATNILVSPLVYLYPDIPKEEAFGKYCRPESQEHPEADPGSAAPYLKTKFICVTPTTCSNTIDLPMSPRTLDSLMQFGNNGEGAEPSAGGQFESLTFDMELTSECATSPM
Sequence of X-box-binding protein 1 (Homo sapiens) (P17861 whole entry, looked up): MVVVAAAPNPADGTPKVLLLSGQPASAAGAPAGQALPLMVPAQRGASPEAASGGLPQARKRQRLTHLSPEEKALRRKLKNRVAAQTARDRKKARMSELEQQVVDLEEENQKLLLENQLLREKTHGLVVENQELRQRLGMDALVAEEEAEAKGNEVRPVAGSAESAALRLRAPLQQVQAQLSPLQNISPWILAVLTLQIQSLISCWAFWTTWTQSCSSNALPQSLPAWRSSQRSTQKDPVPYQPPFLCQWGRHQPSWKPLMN
Sequence of Nuclear receptor subfamily 1 group I member 3 (Homo sapiens) (Q14994 whole entry, looked up, the tested form may be a part): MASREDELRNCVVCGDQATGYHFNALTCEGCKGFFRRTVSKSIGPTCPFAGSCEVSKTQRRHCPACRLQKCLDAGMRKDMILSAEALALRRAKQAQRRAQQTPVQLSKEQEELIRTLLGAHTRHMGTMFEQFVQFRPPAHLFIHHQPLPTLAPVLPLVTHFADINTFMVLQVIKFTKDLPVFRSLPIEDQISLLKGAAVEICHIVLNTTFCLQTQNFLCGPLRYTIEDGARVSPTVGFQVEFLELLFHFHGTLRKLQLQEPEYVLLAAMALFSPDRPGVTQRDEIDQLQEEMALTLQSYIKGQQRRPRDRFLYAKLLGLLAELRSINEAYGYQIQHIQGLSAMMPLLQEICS
Sequence of Estrogen-related receptor gamma (Homo sapiens) (P62508 whole entry, looked up, the tested form may be a part): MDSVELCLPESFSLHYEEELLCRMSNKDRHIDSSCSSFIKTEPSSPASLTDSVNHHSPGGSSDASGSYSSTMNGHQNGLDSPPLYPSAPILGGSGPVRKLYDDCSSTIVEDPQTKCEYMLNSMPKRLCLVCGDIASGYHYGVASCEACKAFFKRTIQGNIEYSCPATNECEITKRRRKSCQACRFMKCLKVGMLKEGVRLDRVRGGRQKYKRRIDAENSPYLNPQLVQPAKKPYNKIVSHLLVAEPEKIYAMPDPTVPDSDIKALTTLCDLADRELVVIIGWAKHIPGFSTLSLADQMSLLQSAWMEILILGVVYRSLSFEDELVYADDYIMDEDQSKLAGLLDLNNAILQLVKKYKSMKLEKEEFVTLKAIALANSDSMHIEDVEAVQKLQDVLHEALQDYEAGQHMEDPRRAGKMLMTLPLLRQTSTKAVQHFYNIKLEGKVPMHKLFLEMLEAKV
Sequence of Estrogen receptor (Homo sapiens) (P03372 whole entry, looked up, the tested form may be a part): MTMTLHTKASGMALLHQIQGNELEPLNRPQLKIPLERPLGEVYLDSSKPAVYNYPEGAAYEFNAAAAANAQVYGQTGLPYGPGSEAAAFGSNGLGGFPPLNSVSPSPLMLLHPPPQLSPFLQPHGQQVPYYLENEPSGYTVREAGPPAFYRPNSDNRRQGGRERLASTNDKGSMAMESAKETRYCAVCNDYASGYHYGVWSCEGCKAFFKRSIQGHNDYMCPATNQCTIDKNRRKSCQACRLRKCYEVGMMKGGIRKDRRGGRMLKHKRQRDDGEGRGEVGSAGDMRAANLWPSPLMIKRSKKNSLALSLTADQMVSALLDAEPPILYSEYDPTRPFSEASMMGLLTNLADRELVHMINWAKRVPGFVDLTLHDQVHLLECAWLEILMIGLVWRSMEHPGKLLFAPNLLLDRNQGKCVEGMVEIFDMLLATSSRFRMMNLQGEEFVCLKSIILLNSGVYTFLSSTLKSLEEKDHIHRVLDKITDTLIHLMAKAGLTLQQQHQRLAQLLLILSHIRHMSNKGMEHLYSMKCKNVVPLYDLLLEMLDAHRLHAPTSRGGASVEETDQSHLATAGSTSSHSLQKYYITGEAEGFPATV

For the compound `NCCOCCO`, the call in [1], in experiment [2], in experiment [3], in experiment [4], in experiment [5] and in experiment [6] was inactive. The call in [7], in [8], in [9], in [10], in experiment [11] and in experiment [12] was inactive. Besides, the result in experiment [13], in [14], in experiment [15] and in experiment [16] was inactive.

Take `O=CCCc1ccccc1`: the outcome in [1], in experiment [17], in [4], in experiment [5], in experiment [6] and in experiment [7] was inactive. The compound was classed as inactive in experiment [8], in experiment [9], in experiment [10], in experiment [11], in experiment [13] and in experiment [14]. In addition, the compound was classed as inactive in experiment [15]. Besides, the AC50 in [2] was 23.6 µM (active).

For the compound `O=S(=O)(O)c1cccc2c(S(=O)(=O)O)cccc12`, the compound was called inactive in [1], in [2], in [17], in experiment [4], in experiment [5] and in experiment [6]. For the same compound, the compound was classed as inactive in [7], in experiment [8], in experiment [9], in experiment [10], in experiment [11] and in experiment [18]. Further, the compound was classed as inactive in experiment [14], in experiment [15] and in experiment [19].

Turning to `C=CC(=O)NCOCC(C)C`, the result in experiment [1], in experiment [17], in experiment [4], in [5], in experiment [6] and in [7] was inactive. The outcome in [8], in experiment [9], in experiment [10], in experiment [14] and in [15] was inactive. Also, the AC50 in experiment [2] is 21 µM (active); in [11] it was 34.3 µM (active).

Take `O=[N+]([O-])c1cc(C(F)(F)F)ccc1Cl`: the outcome in experiment [1], in experiment [17], in [4], in experiment [5], in experiment [6] and in experiment [7] was inactive. Besides, the call in experiment [8], in experiment [9], in [10], in experiment [18], in experiment [13] and in experiment [14] was inactive. In addition, the AC50 in [2] is 12.7 µM (active).

With `Cc1ccc(C(C)C)cc1O`, the call in experiment [1], in experiment [3], in experiment [17], in [5], in experiment [6] and in experiment [7] was inactive. The compound was classed as inactive in experiment [8], in experiment [9], in experiment [10], in experiment [14] and in experiment [19]. Besides, the figures for the AC50 in [2] and in experiment [11] were 14.2 µM (active) and 26.9 µM (active), respectively.

As to `CCCCCC=CCC(=O)OC`, the compound was classed as inactive in [1], in [17], in experiment [4], in experiment [5], in experiment [6] and in experiment [7]. Moreover, the call in [8], in experiment [9], in [10], in experiment [11], in experiment [14] and in experiment [19] was inactive. Moreover, the AC50 in [2] is 100 µM (active).
